Rows were chosen to be rich in hits. Some 2.3% of all compounds tested hit in one or more screens of this group.
iPSC survival up – increases survival of single human iPS cells; hiPSC single-cell survival, ATPlite luminescence; 100% = ROCK inhibitor wells, 0% = DMSO; survival enhancement, % at 20 µM; AID 602274; 360,000 tested, 0.044% active; in the data active = survival enhancement above about 18%;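 also: cells exposed to compounds for 16 hours before the ATP read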
CF NFkB block – cystic fibrosis NF-kB activation inhibition | AID 588850 | inhibition, % at 5 µM | 360,000 tested, 0.86% active | KKLEB NF-kB-GFP reporter, PAF-induced, GFP fluorescence overnight;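 active = at least 50% inhibition at 5 µM, scaled per plate between neutral and stimulator controls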;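 also: PAF is a Pseudomonas aeruginosa culture filtrate used as stimulus; plate controls were PAF-stimulated DMSO wells for no effect and unstimulated DMSO wells for full effect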
TWEAK Fn14 block – TWEAK-Fn14 signaling inhibition. TWEAK-stimulated Fn14 reporter cells, luciferase luminescence, 8 h. inhibition, % at 10 µM. 360,000 tested, 2% active; in the data active = inhibition above about 50%
HIF-2a inh – inhibitors of HIF-2a; 786-0 RCC cells HIF-2a reporter, luciferase luminescence, overnight; inhibition, % at 18.8 µM; 360,000 tested, 0.72% active;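 active = inhibition of the luminescence signal of 40% or more relative to plate controls, in a single-dose primary screen at 18.75 µM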
KKLEB tox – reduces viability of KKLEB cystic fibrosis airway cells; activity change (cytotoxicity), % at 5 µM; AID 602141; KKLEB CF airway cells viability, ATPlite luminescence, overnight; hits give low values; cells stimulated with P. aeruginosa culture filtrate; 360,000 tested, 0.36% active;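 active = corrected activity change at or below -50% at 5 µM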
LGR2 antag – blocks bursicon-induced cAMP signaling via Drosophila LGR2 | HEK293 LGR2, CRE-luciferase, bursicon-stimulated, 4 h | inhibition, % at 9.99 µM | 380,000 tested, 0.35% active | AID 720647;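 active = drop in luminescence signal, shown as inhibition above about 50% in the replicate tests, limit read from the data, passing the limit was not always enough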;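 also: agonist challenge used bursicon conditioned medium at about half maximal strength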
* marks the source's active call; other numbers are inactive results; . = no result given; ! = repeats disagree.

SMILES | iPSC survival up | CF NFkB block | TWEAK Fn14 block | HIF-2a inh | KKLEB tox | LGR2 antag
Cc1cc(C)c2nc(NC(=O)c3ccc(OCC4CCCO4)cc3)sc2c1 (configuration not stated) | -4 | 7 | 53* | -108 | -4 | -26
COc1ccccc1S(=O)(=O)N[C@H]1CC[C@H](CCNC(=O)C2CCC2)O[C@H]1CO | . | . | . | . | . | 3
COc1ccc(CCn2c(-c3ccco3)nc3ccccc3c2=O)cc1OC | -1 | 1 | 7 | -11 | -1 | .
CC(=O)N1c2ccc(S(=O)(=O)NCC3CCC(C(=O)Nc4cc(C)ccn4)CC3)cc2CC1C (configuration not stated) | 0 | 26 | 56* | 10 | -3 | 31
CCNC(=O)[C@H]1[C@H](CO)[C@H]2Cn3c(ccc(/C=C/c4ccccc4)c3=O)[C@H]2N1C(C)=O | . | . | . | . | . | -7
O=C(O)c1cc(-c2ccc(-c3c(-c4ccc5c(c4)OCO5)noc3-c3ccsc3)cc2)nc2ccccc12 | -2 | -1 | 57* | -241 | 0 | -78
CCCCNc1c(-c2ccc(SC3CCCCC3)c(OC)c2)nc2ccc(C)cn12 | -3 | 17 | 6 | -25 | -10 | 16
COc1cccc(C=NNc2ccc([N+](=O)[O-])cn2)c1OC | 4 | -29 | -51 | -202 | 15 | -49
CCC(=O)N[C@H]1CC[C@H](CC(=O)NCC2CC2)O[C@H]1CO | . | . | . | . | . | -2
CC(C)(C)C(=O)N1CCc2cc(-c3csc(N)n3)ccc21 | -6 | -5 | 67* | -15 | 0 | .
Fc1ccc2cnc(CCO[C@H]3CCCCO3)cc2c1 | -2 | -15 | 67* | -71 | 7 | 54*
O=C(Nc1nc2ccccc2[nH]1)c1ccccc1 | -7 | -15 | 79* | -28 | 4 | .
CCOc1ccc(S(=O)(=O)N(C(=O)c2ccco2)c2cc3sc(=O)oc3c3ccccc23)cc1 | -1 | 52* | 32 | 7 | -10 | 14
CC(=O)OCC(=O)C1(O)CCC2C3CCC4=CC(=O)C=CC4(C)C3C(=O)CC21C (configuration not stated) | 0 | 14 | -16 | 4 | 4 | -5
C[C@@H]1CN([C@@H](C)CO)C(=O)c2cccc(NC(=O)Nc3ccccc3)c2O[C@@H]1CN(C)C | . | . | . | . | . | 14
O=C(O)CSCC(=O)Nc1ccc(-c2nc3ccccc3s2)cc1 | -1 | -14 | 71* | -112 | 14 | -19
CC(=O)Nc1cccc(Oc2ccc3c(c2)C(=O)N(CCC(=O)O)C3=O)c1 | 0 | -13 | 88* | -6 | -2 | .
CC1=Nc2ccccc2/C1=C/c1sc(=N)n(-c2nccs2)c1O | 0 | -4 | 101* | 16 | 7 | -2
CCOc1ccc(NC2=CC(=O)C(=O)c3ccccc32)cc1 | -2 | 80* | -8 | -106 | -13 | -20
Cc1nc2c(ccc3nc(NC(=O)c4ccc5c(c4)OCCO5)sc32)s1 | -5 | 14 | 16 | -173 | -53* | .
O=C(Nc1ccc(OCc2ccccc2)cc1)Nc1ccccc1C(=O)NCCCN1CCOCC1 | 0 | -10 | 89* | -105 | -5 | -25
CCOC(=O)C(C)N1C(=O)S/C(=C\c2ccc(-c3ccccc3C(=O)O)o2)C1=O (configuration not stated) | 2 | -3 | 8 | 6 | -4 | 7
CC(=O)N1CC=CC1(CC(C)C)C(=O)NCCN1CCOCC1 (configuration not stated) | 3 | -15 | 83* | -114 | 10 | -46
O=C(Nc1nnc(Cc2c[nH]c3ccccc23)s1)c1ccc(Cl)cc1Cl | 1 | -16 | 65* | -27 | 6 | .
Cc1cc(=O)[nH]c(N/N=C/c2cc(C)n(-c3ccccc3)c2C)n1 | 0 | -5 | 25 | -106 | -10 | -8
Cc1ccc(S(=O)(=O)NC(CC(=O)O)c2ccco2)cc1 (configuration not stated) | -1 | -5 | 0 | -7 | 1 | -11
COc1ccc2c3c(n(C)c2c1)[C@@H](CO)N(C(=O)CN1CCOCC1)CC31CN(C)C1 | . | . | . | . | . | -14
COCCN(C(=O)C1CCCC1)c1c(N)n(Cc2ccccc2)c(=O)[nH]c1=O | -1 | 8 | 18 | 15 | 5 | 20
CN(c1cccc(NC(=O)CN(c2ccc(F)cc2)S(C)(=O)=O)c1)S(C)(=O)=O | 0 | -8 | 2 | 12 | 12 | 10
COc1ccc(S(=O)(=O)Nc2ccc3c(c2)C(=O)N([C@@H](C)CO)C[C@@H](C)[C@@H](CN(C)S(=O)(=O)c2cccs2)O3)cc1 | . | . | . | . | . | 11

High-throughput results (PubChem)
